Results taken from PubChem BioAssay (NCATS).
Inconclusive results are not listed. Calls of active or inactive are those of the source. The call rests on the fitted dose curve; in most records, active means well fitted curve in the direction sought with a large enough effect; inconclusive means small, poorly fitted or top-dose-only effect, or another doubt; inactive means no such curve, though single readings can be large; an effect the other way counts as inactive or inconclusive.

Columns and labels:
[1] = KB-8-5-11 Cancer Cell Toxicity qHTS against the NCATS CANVASS Library (AID 1347364); further: nearly all actives have a fitted effect of over 75% in size
Method in brief: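 KB-8-5-11 cells, 500/well in DMEM + 10% FBS, given compounds in an 11-point series. Incubated 72 h at 37 °C. Viability by CellTiter-Glo luminescence. Confirmation also run with 1 uM tariquidar.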

[2] = SDT Cancer Cell Toxicity qHTS against the NCATS CANVASS Library (AID 1347365);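 further: SDT canine glioma cells 500 per well in 1536 well plates; nearly all actives have a fitted effect of over 60% in size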
Description: (§1) Natural products and their derivatives continue to be wellsprings of nascent therapeutic potential. However, many laboratories have limited resources for biological evaluation, leaving their previously isolated or synthesized compounds largely or completely untested. To address this issue, the Canvass library of natural products was assembled (https://tripod.nih.gov/canvass), in collaboration with academic and industry researchers, for quantitative high-throughput screening (qHTS) across a diverse set of cell-based and biochemical assays. The pure (>85% purity by liquid chromatography/mass spectrometry [LC/MS]) Canvass library of 346 natural products were submitted by 45 academic laboratories and companies around the world. We collected pure natural products to circumvent deconvolution and structure elucidation due to time and resource limitations. The library was formatted into 1536-well plates and evaluated in 50 qHTS (in an 11-pnt concentration series) bioassays with broad scope of disease-relevant mechanisms. The resulting data set from 50 different assays was then systematically analyzed to identify overall trends and specific natural products with interesting biological activities. Reported herein are the results of each individual qHTS and their corresponding assay protocol. This assay uses ATP (luminescence) content to measure the cytotoxiciy of compounds on SDT dog glioma cancer cell line. National Center for Advancing Translational Sciences (NCATS), Rockville, MD National Institute of Health (NIH), Bethesda, Maryland
(§2) Cancer Cell Toxicity qHTS protocol: for cell lines G06, J3T, and SDT. 1. In a 1536 well, tissue culture treated white solid bottom plates (Corning 7494), 5 uL of SDT cell solution (final concentration of 500 cells / well) was dispensed using the Multidrop Combi dispenser (Thermo Fisher Scientific) into columns 2, 3, 5-48. 2. […] Luminescence signal was acquired via the ViewLux plate reader (PerkinElmer) using a clear emission filter, 2 sec exposure, and 1x binning settings.

[3] = KB-3-1 Cancer Cell Toxicity qHTS against the NCATS CANVASS Library (AID 1347366); settings: outcome: dose series up to 46.1 µM; further: nearly all actives have a fitted effect of over 75% in size
Description: as §1, with “This assay uses ATP (luminescence) content to measure the cytotoxiciy of compounds on SDT dog glioma cancer cell line.” left out
as §2, with “qHTS protocol” for “qHTS protocol: for cell lines G06, J3T, and SDT.”, “of KB-3-1” for “of SDT”, “columns 3-48, rows 1-32. DMEM + 10% FBS + 100 U/mL penicillin / 100ug/mL streptomycin media solution was dispensed into column 1-2, row 1-32 also using the Multidrop Combi dispenser.” for “columns 2, 3, 5-48.”, “filter, 1” for “filter, 2”

[4] = qHTS for ATAD5 Agonist screened against the NCATS CANVASS Library (AID 1347367);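 further: luciferase reporter driven by ATAD5 which rises upon DNA damage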
Method in brief: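 Genotoxicity was scored as increased ATAD5-luciferase luminescence in HEK293T after 16hr of exposure, with cell viability measured by fluorescence beforehand in the same well.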

[5] = G06 Cancer Cell Toxicity qHTS against the NCATS CANVASS Library (AID 1347368); further: nearly all actives have a fitted effect of over 60% in size
Method in brief: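 G06 dog glioma cells, 500 per well, exposed 72 hr at 37C, 5% CO2 to compounds in an 11-point series. Cytotoxicity read as ATP content by CellTiterGlo luminescence.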

[6] = MCF7 Cancer Cell Toxicity qHTS against the NCATS CANVASS Library (AID 1347369); settings: MCF7 viability, ATP luminescence (CellTiter-Glo), 72 h; at 46 µM (top of the series)
Method in brief: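 This 72 hr qHTS scored MCF7 viability by CellTiterGlo luminescence, with 500 cells/well; bortezomib titration ran as control.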

[7] = qHTS for ATAD5 Antagonist screened against the NCATS CANVASS Library (AID 1347370);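 further: HEK293T cells carrying an ATAD5 luciferase reporter co-treated with 10 µM 5-fluorouridine; nearly all actives have a fitted effect of over 65% in size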
Method in brief: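 HEK293T cells with stably integrated ATAD5-luciferase reporter, 2000/well, 5 h attachment; compounds plus 10 µM 5-fluorouridine, 16 h at 37 °C. Luciferase luminescence read, with CellTiter-Fluor viability read first.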

[8] = J3T Cancer Cell Toxicity qHTS against the NCATS CANVASS Library (AID 1347371); settings: outcome: dose series up to 46.1 µM
Method in brief: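 J3T dog glioma cells, 500 per well, treated 72 h at 37C with compounds (11-point qHTS); viability from ATP content by CellTiterGlo luminescence; bortezomib titration as control.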

[9] = target: Nuclear receptor subfamily 1 group I member 3 (Homo sapiens) (UniProt Q14994); experiment: qHTS for Constitutive Androstane Receptor (CAR) Antagonist screened against the NCATS CANVASS Library (AID 1347372);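 further: cells stimulated with 50 nM CITCO agonist so inhibition reflects antagonism; luciferase from CYP2B6 promoter reporter driven by hCAR in HepG2 cells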
Method in brief: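 HepG2-CYP2B6-hCAR double-stable cells plated, 4hr attach; cpd pin-transferred; CITCO 50 nM final; 24hr 37C/5% CO2; CellTiter-Fluor 1hr (fluorescence), then ONE-Glo luminescence.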

[10] = target: Luciferin 4-monooxygenase (Photinus pyralis) (UniProt P08659); experiment: Firefly luciferase counterscreen qHTS: Assay Interference Panel against the NCATS CANVASS Library (AID 1347363)
Method in brief: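 Luminescence inhibition readout: compounds (11-point qHTS) sat 15 min at room temperature with substrate mix (0.013 mM luciferin and ATP), then firefly luciferase was added and signal read 5 min later.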

Measured: outcome

Nuclear receptor subfamily 1 group I member 3 (Homo sapiens), sequence (Q14994 whole entry, looked up): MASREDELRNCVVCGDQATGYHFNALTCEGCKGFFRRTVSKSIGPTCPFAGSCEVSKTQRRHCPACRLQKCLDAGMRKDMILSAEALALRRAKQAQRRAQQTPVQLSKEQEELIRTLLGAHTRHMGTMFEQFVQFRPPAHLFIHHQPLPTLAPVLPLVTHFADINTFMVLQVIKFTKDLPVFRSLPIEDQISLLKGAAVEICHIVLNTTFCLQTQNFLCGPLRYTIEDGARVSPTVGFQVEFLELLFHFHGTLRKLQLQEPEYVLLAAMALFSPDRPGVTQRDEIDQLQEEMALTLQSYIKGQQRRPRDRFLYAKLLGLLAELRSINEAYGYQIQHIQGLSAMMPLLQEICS
Luciferin 4-monooxygenase (Photinus pyralis), sequence (P08659 whole entry, looked up): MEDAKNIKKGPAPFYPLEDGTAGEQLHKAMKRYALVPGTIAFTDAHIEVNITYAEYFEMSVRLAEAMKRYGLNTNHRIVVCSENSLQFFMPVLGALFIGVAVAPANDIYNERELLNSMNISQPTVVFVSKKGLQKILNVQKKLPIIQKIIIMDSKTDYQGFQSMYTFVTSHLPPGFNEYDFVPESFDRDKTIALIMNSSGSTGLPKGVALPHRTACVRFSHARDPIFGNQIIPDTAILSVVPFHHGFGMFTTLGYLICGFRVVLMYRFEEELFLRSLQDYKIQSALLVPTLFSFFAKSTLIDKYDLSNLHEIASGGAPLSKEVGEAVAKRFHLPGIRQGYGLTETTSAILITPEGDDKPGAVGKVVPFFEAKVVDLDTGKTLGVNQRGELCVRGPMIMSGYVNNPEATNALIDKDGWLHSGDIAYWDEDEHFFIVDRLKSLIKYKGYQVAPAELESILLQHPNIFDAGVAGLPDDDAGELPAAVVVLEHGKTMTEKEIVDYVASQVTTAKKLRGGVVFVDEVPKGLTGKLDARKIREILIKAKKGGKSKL

O=c1cc(-c2ccccc2)oc2cc(O)c(O)c(O)c12
not listed: [10]
inactive: all other assays above

O=C(O)C(O)Cc1ccc(O)c(O)c1 (stereo not drawn)
not listed: [6]
inactive: all other assays above

COC(=O)[C@@H]1[C@H]2C[C@H]3c4[nH]c5ccccc5c4CCN3C[C@@H]2CC[C@@H]1O
inactive: all assays above
